Experimental findings from PubChem BioAssay (NCATS) are described below.

Each structure is given as a SMILES string. Inconclusive results are not listed. Entries that show only a call come without a potency. Calls of active or inactive are those of the source. Calls follow the shape of the dose curve; as a rule, active = well fitted cell-killing curve with a large enough effect; inconclusive = small, poorly fitted or top-dose-only effect; inactive = flat fitted curve, though single readings scatter.
Potency is read from the fitted curve at half-maximal effect.

This experiment is described as follows: qHTS of pediatric cancer cell lines to identify multiple opportunities for drug repurposing: Primary screen for Rh18 cells (AID 1347102). Also: nearly all actives have a fitted effect of over 65% in size. The following applies: Rh18 rhabdomyosarcoma viability, CellTiter-Glo luminescence, 48 h; series mostly up to 46 µM. Summed up:
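Cells (500-1,000/well) in growth media were settled 5 h at 37 degrees C, then given compounds for 48 h. Viability was read as CellTiter-Glo luminescence. Primary runs used MIPE at 11 points (0.78 nM-46 µM) and NPC at 8 points (0.59 nM-46 µM); follow-ups used 11 points.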
Background: qHTS replaces the single test concentration by a dilution series.
Turning to `NN=C(N)N`, the Potency entry is “inactive”.

In the case of `CN1CCN(C(=O)O[C@H]2c3nccnc3C(=O)N2c2ccc(Cl)cn2)CC1`, the Potency result is “inactive”.

As for `CC1NCCOC1c1ccccc1` (configuration not stated), the Potency result was “inactive”.

Consider `CC(C)=CC1C(C(=O)OCc2cccc(Oc3ccccc3)c2)C1(C)C` (configuration not stated), for which the Potency result is “inactive”.

Take `NCCc1cc(O)c(O)cc1O`: the Potency result was “inactive”.

In the case of `CCN(CC)C(=O)N[C@@H]1C=C2c3cccc4[nH]cc(c34)C[C@@H]2N(C)C1`, the Potency result was “inactive”.

Take `CCCC(C)(COC(N)=O)COC(=O)NC(C)C` (configuration not stated): the Potency result was “inactive”.

On to `O=[N+]([O-])c1cc([As](=O)(O)O)ccc1O`, for which the Potency entry was “inactive”.

As to `COc1ccc(C(=O)c2c(C)n(CCN3CCOCC3)c3ccccc23)cc1`, the Potency entry is “inactive”.

As to `CCC(C(N)=O)N1CCCC1=O` (configuration not stated), the Potency entry is “inactive”.

Regarding `C=C1CC[C@@]2(O)[C@H]3Cc4ccc(O)c5c4[C@@]2(CCN3CC2CC2)[C@H]1O5`, the Potency entry was “inactive”.

With `Nc1ccncc1`, the Potency result was “inactive”.

Regarding `CC(C)NCC(O)c1ccccc1Cl` (configuration not stated), the Potency result is “inactive”.

Consider `CCCN1CCC[C@@H]2Cc3nc(N)ncc3C[C@H]21`, for which the Potency result was “inactive”.

Turning to `N[C@@H](Cc1ccc(N(CCCl)CCCl)cc1)C(=O)O`, the Potency is 21.1 µM (active).

For `CCCN1CCC[C@@H]2Cc3[nH]ncc3C[C@H]21`, the Potency result was “inactive”.

Take `CC(=O)[C@H]1CC[C@H]2[C@@H]3CC[C@H]4C[C@](C)(O)CC[C@]4(C)[C@H]3CC[C@]12C`: the Potency entry was “inactive”.

On to `N[C@@H](Cc1ccc(Oc2cc(I)c(O)c(I)c2)c(I)c1)C(=O)O`, for which the Potency entry is “inactive”.

For `Clc1cccc(N2CCNCC2)c1`, the Potency entry is “inactive”.

With `C#CCN(C)[C@H](C)Cc1ccccc1`, the Potency entry was “inactive”.

In the case of `CC(C)(C)NCC(O)c1cc(Cl)c(N)c(Cl)c1` (configuration not stated), the Potency entry is “inactive”.

For the compound `CC[C@@H](CO)NC(=O)[C@@H]1C=C2c3cccc4[nH]cc(c34)C[C@H]2N(C)C1`, the Potency result is “inactive”.
